# Experimental data from PubChem BioAssay.
# Activity calls are given as the source filed them.
# Tests used:
# [1] = E. coli DRC41 culture turbidity changes, primary screen, E. coli filamentation inducer project, strain DRC41, OD650, 48 h (AID 1152);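 also: E. coli MC1000 strain DRC41 lacking acrAB efflux pump and sulA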; settings: E. coli DRC41 (acrAB sulA), higher = more signal, called active from +8 up or from −8 down
# [2] = small-molecule binders of probe aLefty1, primary screen, biochemical, small-molecule microarray, 635/667 nm fluorescence (AID 1153); settings: higher = more signal;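 also: score merges spot fluorescence with signal-to-noise ratio from the scanned slide images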
# [3] = PSAC antagonists in infected red cells, primary screen, cell-based, P. falciparum Indochina, OD700, 1 h (AID 1154); settings: P. falciparum Indochina infected RBC osmotic lysis, higher = more signal, called active from +8 up or from −8 down
# [4] = PSAC antagonists in infected red cells, primary screen, cell-based, P. falciparum Indochina, OD700, 2 h (AID 1155);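 also: lysis reports solute entry through the parasite surface anion channel PSAC; channel blockers reduce lysis of infected cells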; settings: P. falciparum Indochina infected erythrocytes, osmotic lysis OD700; higher = more signal, called active from +8 up or from −8 down
# [5] = osmotic lysis modulators in infected erythrocytes, primary screen, PSAC antagonist project, cell-based, P. falciparum Indochina, OD700, 3 h (AID 1156); settings: higher = more signal, called active from +8 up or from −8 down
# [6] = PSAC antagonists in infected red cells, primary screen, cell-based, P. falciparum Indochina, OD700, 18 h (AID 1157); settings: P. falciparum Indochina infected erythrocytes, osmotic lysis OD700, 18 h; higher = more signal, called active from +8 up or from −8 down
# [7] = modulators of S6 phosphorylation in cells, primary screen, cell-based, A549, cytoblot, luminescence, serum-stimulated (AID 1158); settings: A549 phospho-S6 cytoblot, 5 h, higher = more signal;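 also: serum-stimulated A549 lung adenocarcinoma cells; signal is phosphorylated S6 detected by cytoblot immunostaining with HRP secondary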
# [8] = biological target: NADPH oxidase 2 (Homo sapiens) (UniProt P04839); experiment: NOX2-dependent H2O2 signal modulators, primary screen, NOX inhibitor project, cell-based, HEK293-NOX2, PMA-stimulated, Amplex Red fluorescence (AID 1159); settings: 45 min, higher = more signal, called active from +8 up or from −8 down; also: test concentration not given here
# NADPH oxidase 2 (Homo sapiens), sequence (P04839 whole entry, looked up): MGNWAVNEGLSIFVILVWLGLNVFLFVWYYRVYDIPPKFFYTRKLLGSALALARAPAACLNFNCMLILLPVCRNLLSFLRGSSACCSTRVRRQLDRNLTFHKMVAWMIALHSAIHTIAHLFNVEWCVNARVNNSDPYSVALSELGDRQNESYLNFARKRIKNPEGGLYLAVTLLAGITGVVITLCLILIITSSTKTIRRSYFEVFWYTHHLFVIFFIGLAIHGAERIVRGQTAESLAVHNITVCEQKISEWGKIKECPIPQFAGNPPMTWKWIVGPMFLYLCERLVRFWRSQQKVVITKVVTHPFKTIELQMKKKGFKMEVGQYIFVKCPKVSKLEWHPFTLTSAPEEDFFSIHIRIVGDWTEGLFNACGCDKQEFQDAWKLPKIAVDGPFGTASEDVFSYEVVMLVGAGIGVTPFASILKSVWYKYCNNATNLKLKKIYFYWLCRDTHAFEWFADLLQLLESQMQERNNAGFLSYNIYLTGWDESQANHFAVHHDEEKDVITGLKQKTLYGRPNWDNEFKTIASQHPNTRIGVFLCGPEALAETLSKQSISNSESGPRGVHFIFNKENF
# [9] = biological target: NADPH oxidase 4 (Homo sapiens) (UniProt Q9NPH5); experiment: NOX4-dependent H2O2 signal modulators, primary screen, NOX inhibitor project, cell-based, HEK293-NOX4, tetracycline-induced, Amplex Red fluorescence (AID 1160); settings: 45 min, higher = more signal, called active from +8 up or from −8 down
# NADPH oxidase 4 (Homo sapiens), sequence (Q9NPH5 whole entry, looked up): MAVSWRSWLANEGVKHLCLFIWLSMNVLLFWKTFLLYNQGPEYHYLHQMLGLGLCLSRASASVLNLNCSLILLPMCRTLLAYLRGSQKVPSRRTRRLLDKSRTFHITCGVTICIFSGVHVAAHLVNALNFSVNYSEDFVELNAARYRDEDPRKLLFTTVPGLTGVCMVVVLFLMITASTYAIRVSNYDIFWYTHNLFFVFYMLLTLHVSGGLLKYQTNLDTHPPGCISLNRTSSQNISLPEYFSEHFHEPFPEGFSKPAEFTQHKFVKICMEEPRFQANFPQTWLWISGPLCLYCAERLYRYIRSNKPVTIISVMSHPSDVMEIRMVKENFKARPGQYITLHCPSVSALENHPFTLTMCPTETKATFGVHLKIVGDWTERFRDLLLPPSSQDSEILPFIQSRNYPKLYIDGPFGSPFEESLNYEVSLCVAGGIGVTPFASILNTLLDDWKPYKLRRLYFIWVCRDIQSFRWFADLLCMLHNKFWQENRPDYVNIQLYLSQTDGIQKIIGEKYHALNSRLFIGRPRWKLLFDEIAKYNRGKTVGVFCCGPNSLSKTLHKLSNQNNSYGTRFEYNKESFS
# [10] = biological target: NADPH oxidase 5 (Homo sapiens) (UniProt Q96PH1); experiment: NOX5-dependent H2O2 signal modulators, primary screen, NOX inhibitor project, cell-based, HEK293-NOX5, Amplex Red fluorescence (AID 1161); settings: HEK293-NOX5, ionomycin, 45 min, higher = more signal
# NADPH oxidase 5 (Homo sapiens), sequence (Q96PH1 whole entry, looked up): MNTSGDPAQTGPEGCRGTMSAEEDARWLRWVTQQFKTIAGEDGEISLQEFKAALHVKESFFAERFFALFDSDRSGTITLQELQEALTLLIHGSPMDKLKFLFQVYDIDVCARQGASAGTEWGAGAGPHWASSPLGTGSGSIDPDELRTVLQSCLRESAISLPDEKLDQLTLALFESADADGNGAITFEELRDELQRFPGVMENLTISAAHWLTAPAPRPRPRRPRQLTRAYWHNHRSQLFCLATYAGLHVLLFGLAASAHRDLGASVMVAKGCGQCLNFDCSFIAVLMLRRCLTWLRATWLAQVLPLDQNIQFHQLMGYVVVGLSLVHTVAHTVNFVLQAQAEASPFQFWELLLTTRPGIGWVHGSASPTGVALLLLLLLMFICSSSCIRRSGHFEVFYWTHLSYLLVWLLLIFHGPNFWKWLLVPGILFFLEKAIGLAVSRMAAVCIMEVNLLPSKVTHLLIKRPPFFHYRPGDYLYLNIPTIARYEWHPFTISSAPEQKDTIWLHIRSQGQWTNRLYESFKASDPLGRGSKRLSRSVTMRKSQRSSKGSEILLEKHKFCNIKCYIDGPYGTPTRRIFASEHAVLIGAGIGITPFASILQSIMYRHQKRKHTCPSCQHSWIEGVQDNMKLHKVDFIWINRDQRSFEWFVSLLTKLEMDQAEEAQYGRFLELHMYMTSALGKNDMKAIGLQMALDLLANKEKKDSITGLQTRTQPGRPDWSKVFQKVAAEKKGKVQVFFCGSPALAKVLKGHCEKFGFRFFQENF
# [11] = A549 cell viability effects, profiling panel, calcein-AM fluorescence, 48 h, basal (AID 1162); settings: higher = more signal; also: test concentration not given here
# [12] = adipocyte viability effects, profiling panel, cell-based, 3T3-L1 adipocytes, calcein-AM fluorescence, 48 h, basal (AID 1163); settings: 3T3-L1 adipocytes viability, higher = more signal; also: test concentration not given here
# [13] = HepG2 cell viability effects, profiling panel, calcein-AM fluorescence, 48 h, basal (AID 1164); settings: higher = more signal; also: test concentration not given here
# [14] = MM1S cell viability effects, profiling panel, calcein-AM fluorescence, 48 h, basal (AID 1165); settings: higher = more signal;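 also: viability of MM1S multiple myeloma cells under basal unstimulated conditions; test concentration not given here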
# [15] = basal RPMI8226 viability, no added stimulus, profiling panel, cell-based, calcein-AM fluorescence, 48 h, PK04 Diversity Set (AID 1166); settings: RPMI8226 myeloma viability, higher = more signal;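 also: cells grown under basal conditions without added stimulus; test concentration not given here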
# [16] = basal HepG2 mitochondrial membrane potential changes, profiling panel, cell-based, JC-1 fluorescence, 24 h, 100 nL compound (AID 1167); settings: higher = more signal; also: test concentration not given here
# [17] = basal 3T3-L1 adipocyte mitochondrial potential changes, profiling panel, cell-based, JC-1 fluorescence, 3T3-L1 adipocytes, 24 h, 100 nL compound (AID 1168); settings: JC-1 mitochondrial fluorescence, higher = more signal, called active from +8 up or from −8 down; also: test concentration not given here
# [18] = basal RPMI8226 mitochondrial membrane potential changes, profiling panel, cell-based, JC-1 fluorescence, 24 h, 100 nL compound (AID 1169); settings: RPMI8226 myeloma, JC-1 mitochondrial potential fluorescence, higher = more signal; also: test concentration not given here
# [19] = basal MM1S mitochondrial membrane potential changes, profiling panel, cell-based, JC-1 fluorescence, 24 h, 100 nL compound (AID 1170); settings: higher = more signal; also: test concentration not given here
# [20] = A549 lung cancer cell viability effects, profiling panel, resazurin fluorescence, 24 h, PK04 Diversity Set (AID 1171); settings: higher = more signal, called active from +8 up or from −8 down; also: test concentration not given here
SMILES,z-score [1],composite z-score [2],z-score [3],z-score [4],z-score [5],z-score [6],z-score [7],z-score [8],z-score [9],z-score [10],z-score [11],z-score [12],z-score [13],z-score [14],z-score [15],z-score [16],z-score [17],z-score [18],z-score [19],z-score [20]
O=C1OCCC=C[C@H]2OC34C=CCN(Cc5ccccc5)C(=O)[C@H]3N(CCCCCCO)C(=O)[C@@H]4C12 (stereo not given in full),1.12 (inactive),-0.0831,0.944 (inactive),0.396 (inactive),0.884 (inactive),0.43 (inactive),1.2,1.11 (inactive),0.0473 (inactive),1.97,0.612,-0.0143,0.457,1.68,0.581,0.445,0.903 (inactive),-0.0486,-0.248,1.33 (inactive)
COC(=O)c1ccc(C23CC2(C(NP(=O)(c2ccccc2)c2ccccc2)c2ccccc2)C3)cc1 (stereo not given),-0.402 (inactive),1.08,7.74 (inactive),0.191 (inactive),-0.279 (inactive),-1.02 (inactive),1.36,-0.489 (inactive),-0.652 (inactive),-4.37,0.766,0.406,1.48,-2.06,-3.34,3.7,0.711 (inactive),-0.369,-1.45,-0.416 (inactive)
Cc1ccc([C@H]2[C@H](C(=O)O)[C@H](Sc3ccccc3)[C@@H](C(C)C)N2S(=O)(=O)c2ccc(C)cc2)cc1,-1.51 (inactive),-0.0675,1.09 (inactive),0.456 (inactive),-0.922 (inactive),0.781 (inactive),-0.137,1.01 (inactive),0.349 (inactive),1.16,-0.74,-0.594,-0.447,-0.0237,-0.802,-1.63,0.327 (inactive),-0.199,-0.437,-0.064 (inactive)
CCOC(=O)C1=CC[C@@H](c2ccccc2)N(S(=O)(=O)c2ccc(C)cc2)[C@H]1C(=O)OCC,-0.488 (inactive),0.632,3.81 (inactive),1.17 (inactive),-0.54 (inactive),0.583 (inactive),-0.338,0.439 (inactive),-1.45 (inactive),-0.75,-0.613,-0.467,-0.111,0.884,0.0651,3,0.252 (inactive),-0.619,-1.24,0.706 (inactive)
CCCCCCCCCCC(O)C1C=CC2C(=O)N(Cc3ccccc3)C(=O)C2N1n1cnnc1 (stereo not given),-1.55 (inactive),0.918,1.32 (inactive),-0.595 (inactive),1.6 (inactive),-2.48 (inactive),1.19,-2.6 (inactive),-1.1 (inactive),-4.63,-0.509,0.381,-0.324,-0.514,-0.921,0.015,-1.51 (inactive),-0.0408,-0.979,-0.929 (inactive)
CCN(CC)c1ccc(N2CC=CC34O[C@@H]5C=CCCOC(=O)C5[C@H]3C(=O)N(CCCCCO)[C@@H]4C2=O)cc1 (stereo not given in full),2.82 (inactive),0.0391,2 (inactive),-0.0803 (inactive),1.11 (inactive),0.352 (inactive),-0.195,-0.11 (inactive),0.604 (inactive),0.895,1.69,0.132,1.08,1.39,-0.0513,1.65,1.27 (inactive),0.589,0.84,1.62 (inactive)
COCCOC(=O)N1C(=O)[C@@]2(c3cc(C#CCC(C(=O)OC)C(=O)OC)ccc31)[C@H](C(=O)N1CCCCCCC1)[C@H]1C(=O)O[C@H](c3ccccc3)[C@H](c3ccccc3)N1[C@@H]2c1ccc(OCCO)cc1,0.917 (inactive),2.5,17.1 (active),4.27 (inactive),0.791 (inactive),1.14 (inactive),-0.0447,0.327 (inactive),0.43 (inactive),0.547,0.855,1.27,1.19,-0.38,0.185,0.322,-5 (inactive),-0.812,-1.41,1.33 (inactive)
CC(C)Cc1ccc(CN2CC[C@@H](NS(=O)(=O)c3ccccc3)C2)cc1,-19.2 (active),-0.198,2.49 (inactive),0.408 (inactive),0.306 (inactive),0.574 (inactive),0.709,0.312 (inactive),-0.907 (inactive),-3.68,-0.977,-0.568,-1.63,-3.18,-3.72,-1.13,0.787 (inactive),-0.414,-2.29,-0.235 (inactive)
